Screening data: PubChem BioAssay, NMMLSC
MEKK2wt PB1 HTS: raises or lowers MEK5 binding to wildtype human MEKK2 PB1 domain | bead flow cytometry, Alexa488-MEK5 binding to MEKK2 WT; actives lie on both sides | binding response (% of control), % at 10 µM | Q9Y2U5 | 290,000 compounds, 1.1% hits; in the data active = binding response below about 67% or above about 130%
MEKK3 PB1 HTS: MEKK3-MEK5 PB1 interaction, increase or decrease; Q99759; bead-based flow cytometry, Alexa488-MEK5 binding to MEKK3; actives lie on both sides; 0 = blocked by unlabeled MEK5, 100 = vehicle; binding response (% of control), % at 10 µM; 290,000 compounds, 1.4% hits;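 active = binding response more than 3 SD above or below the average of its plate-row segment, actives on both sides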;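 also: Alexa488 bead fluorescence after subtracting the streptavidin-only scavenger bead signal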
MEKK2mut PB1 HTS: signal of MEK5 binding to mutant human MEKK2 PB1 domain; 290,000 compounds, 0.35% hits; bead flow cytometry, Alexa488-MEK5 binding to MEKK2 mutant; percent response, % at 10 µM; in the data active = percent response above about 24%, passing the limit was not always enough
GRK2 aptamer HTS: blocks RNA aptamer binding to human GRK2 | P25098 | bead flow cytometry, FAM-aptamer displacement from GRK2 | inhibition of aptamer binding, % at 10 µM | 330,000 compounds, 0.59% hits;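 active = inhibition of aptamer binding above 40%, roughly 3 SD of noise, on plates passing a quality check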;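 also: median bead fluorescence of bound FAM aptamer so fluorescent compounds give negative values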
Target sequence (P25098 whole entry, looked up): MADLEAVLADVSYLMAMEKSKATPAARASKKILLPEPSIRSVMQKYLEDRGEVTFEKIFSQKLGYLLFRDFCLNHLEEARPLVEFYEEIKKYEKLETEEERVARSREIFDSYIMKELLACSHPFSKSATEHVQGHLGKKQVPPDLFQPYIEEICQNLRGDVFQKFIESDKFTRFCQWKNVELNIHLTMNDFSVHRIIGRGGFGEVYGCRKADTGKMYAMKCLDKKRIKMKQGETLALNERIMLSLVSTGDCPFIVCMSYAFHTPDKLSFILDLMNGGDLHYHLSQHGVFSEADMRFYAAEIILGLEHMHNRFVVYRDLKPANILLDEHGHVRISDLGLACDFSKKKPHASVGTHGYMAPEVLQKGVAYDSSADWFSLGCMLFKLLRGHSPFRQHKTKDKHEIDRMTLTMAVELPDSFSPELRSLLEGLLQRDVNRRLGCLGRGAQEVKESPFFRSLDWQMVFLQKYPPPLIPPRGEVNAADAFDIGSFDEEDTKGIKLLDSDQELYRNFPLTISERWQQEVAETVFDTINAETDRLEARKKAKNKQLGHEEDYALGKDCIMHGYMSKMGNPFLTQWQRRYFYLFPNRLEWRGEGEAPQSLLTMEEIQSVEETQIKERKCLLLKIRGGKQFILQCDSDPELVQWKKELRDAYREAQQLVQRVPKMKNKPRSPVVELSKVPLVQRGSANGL
Large screens that a line does not name were inactive; [ ] = remark or other dose. Sampled rows, rich in hits. Any-hit rate of the full collection: about 2.5%.

O=C1CCC(=O)N1OCCCCOc1ccccc1	GRK2 aptamer HTS 42
Cn1cccc1/C=C(/C#N)C(N)=S	none
CCN(CC)C(=O)Cn1cc(C(=O)C(=O)N2CCCc3ccccc32)c2ccccc21	none
Cc1cccc(N2CCN(C(=O)c3ccc(NC(=O)C4CCCO4)cc3)CC2C)c1 (stereo not drawn)	MEKK2wt PB1 HTS -1.0[inhibitor], MEKK3 PB1 HTS 0.0[inhibitor]
CCCN(CC(=O)Nc1ccccc1C)C(=O)c1ccc2c(c1)OCO2	none (no result: MEKK2wt PB1 HTS, MEKK3 PB1 HTS, MEKK2mut PB1 HTS)
O=C(O)c1ccc(Cl)c(N2C(=O)Nc3ccccc3N2O)c1	none
COc1cccc(/C=C2/Sc3ccc(C(=O)NCCN4CCCCCC4)cc3NC2=O)c1	MEKK2wt PB1 HTS 280, MEKK2mut PB1 HTS 71
CCN(CC)C(=O)Cn1cnc2sc(C(=O)N3CCN(c4ccc(F)cc4)CC3)c(C)c2c1=O	none
Cc1ccc(CN2CC(C(=O)Nc3ncccc3C)CC2=O)cc1 (stereo not drawn)	none
CN(C)c1ccc(/C=C2\CCC/C(=C\c3ccccc3)C2=O)cc1	MEKK2wt PB1 HTS 15
CCN(CC)CCNC(=O)c1[nH]c2ccc(OCc3ccccc3)cc2c1C	MEKK2wt PB1 HTS 184
Cc1ccc(C)c(OCc2cc(C(=O)NC3CCN(Cc4ccccc4)CC3)no2)c1	MEKK2wt PB1 HTS 135
CN1CCN(C(=S)c2ccc(Cl)cc2)CC1	none
Cc1ccc2c(c1)c(C)c(C)n2CC(O)CN1CCOCC1 (stereo not drawn)	MEKK2wt PB1 HTS -5.0[inhibitor]
CCN1CCCC1CNC(=O)c1ccc2c(c1)NC(=O)/C(=C\c1ccc(OC)c(OC)c1)S2 (stereo not drawn)	MEKK2wt PB1 HTS 153[inhibitor], MEKK2mut PB1 HTS 25
CN(C)c1ccc(/C=C/c2cc[n+](C)cc2)cc1	MEKK2wt PB1 HTS 28
O=[N+]([O-])c1cc(-c2csc(NCCc3nc4cc(Cl)c(N5CCCCC5)cc4n3CCCO)n2)ccc1Cl	none
Cc1cccc(/C=C2/Sc3ccc(C(=O)NCCCN4CCOCC4)cc3NC2=O)c1	MEKK2wt PB1 HTS 149, MEKK2mut PB1 HTS 25
COc1cccc(/C=C2\SC(=S)N(CCCC(=O)N3CCCC3)C2=O)c1	GRK2 aptamer HTS 55
COc1c2ccc(OCC/C(C)=C/C(=O)C=C(C)C)cc2nc2occc12	none (no result: MEKK2wt PB1 HTS, MEKK3 PB1 HTS, MEKK2mut PB1 HTS)
COc1ccc(OC)c(NC(=O)COC(=O)c2cc3c(s2)CCC3)c1	GRK2 aptamer HTS 42
COc1ccc(CCNC(=O)c2c(-c3ccccc3Cl)noc2C)cc1	none
CN(C(=O)c1ccccc1C(=O)OCC(=O)c1ccc(F)cc1)c1ccccc1	none (no result: MEKK2wt PB1 HTS, MEKK3 PB1 HTS, MEKK2mut PB1 HTS)
CCC1CCCCN1CCCNC(=O)Cn1cnc2sc(C)c(S(=O)(=O)N3CC(C)CC(C)C3)c2c1=O (stereo not drawn)	MEKK2wt PB1 HTS 135, MEKK2mut PB1 HTS 26
O=c1[nH]c(CN2CCN(c3ccccc3O)CC2)nc2ccccc12	none
Cc1cc(OCCCn2ccnc2)ccc1C(C)C	none
Oc1ccc(Cl)cc1C1=NNC(c2ccc(Cl)cc2)C1 (stereo not drawn)	MEKK3 PB1 HTS 135
COc1ccc(CCNC(=O)CC2SC(=NCCc3ccccc3)NC2=O)cc1OC (stereo not drawn)	none
O=S1(=O)N=C(N2CCOCC2)c2ccccc21	none
Cc1cccc2sc(N(CCCN(C)C)C(=O)c3ccc(C(=O)c4ccccc4)cc3)nc12	MEKK2wt PB1 HTS 168, MEKK2mut PB1 HTS 33
OC(CN1CCCCC1)CN(c1ccccc1)c1ccccc1 (stereo not drawn)	none
Cc1ccc2sc(N(CCN(C)C)C(=O)c3ccc4ccccc4c3)nc2c1C	MEKK2wt PB1 HTS 161
COc1ccc(/C=C/C(=O)Nc2ccc3nc4n(c(=O)c3c2)CCCC4)cc1	none
c1ccc2c(c1)nc(Nc1ccc(N3CCCCC3)cc1)c1nncn12	MEKK2wt PB1 HTS -4.0
CCOc1ccc(OCc2cccc(C(=O)N3CCOCC3)c2)cc1	none (no result: MEKK2wt PB1 HTS, MEKK3 PB1 HTS, MEKK2mut PB1 HTS)
CN(C)CCCN(C(=O)c1ccc(C(=O)c2ccccc2)cc1)c1nc2cc3c(cc2s1)OCO3	MEKK2wt PB1 HTS 170, MEKK2mut PB1 HTS 38
CC(O)C(NS(=O)(=O)c1ccc(Cl)cc1)C(=O)OCC(=O)c1c[nH]c2ccccc12 (stereo not drawn)	none
OC(COc1ccc(CNCCc2ccc(C(F)(F)F)cc2)cc1)CN1CCCCC1 (stereo not drawn)	MEKK2wt PB1 HTS 150
O=C(CSc1nc2ccccc2c(=O)n1-c1ccc(F)cc1)Nc1cc(S(=O)(=O)N2CCOCC2)ccc1Cl	GRK2 aptamer HTS 53
CC(C)[C@H](NC(=O)c1ccccc1Cl)C(=O)OCC(=O)NCc1ccc2c(c1)OCO2	GRK2 aptamer HTS 42 (no result: MEKK2wt PB1 HTS, MEKK3 PB1 HTS, MEKK2mut PB1 HTS)
Cc1ccc(-c2cc(-c3ccccc3)no2)cc1	none (no result: MEKK2wt PB1 HTS, MEKK3 PB1 HTS, MEKK2mut PB1 HTS)
CCC(C)N(C(=O)c1csnn1)C(C(=O)NCc1ccc(F)cc1)c1ccco1 (stereo not drawn)	none
Nc1cc(N)nc(SCC(=O)NCC(=O)Nc2ccc(F)c(F)c2F)n1	none (no result: MEKK2wt PB1 HTS, MEKK3 PB1 HTS, MEKK2mut PB1 HTS)
O=C(O)COc1ccccc1/C=N/NC(=O)c1ccc(F)cc1	none
O=C1OC(c2cccs2)=N/C1=C\c1ccc(-c2ccccc2Cl)o1	MEKK2wt PB1 HTS 62, MEKK2mut PB1 HTS 82 (no result: GRK2 aptamer HTS)
CCOc1cc(/C=C2\C(=O)N(CCc3ccc(OC)c(OC)c3)C(C)=C2C(=O)OC)ccc1O	MEKK3 PB1 HTS 60[inhibitor]
O=C1OC(c2ccc3c(c2)OCO3)=N/C1=C\c1ccc(C(=O)O)cc1	GRK2 aptamer HTS 53
CCN(CC)S(=O)(=O)c1cc(C(=O)OCC(=O)Nc2c(F)cccc2F)ccc1F	none
CC(=O)N1CC(C)Sc2ccc(S(=O)(=O)NC(C)c3ccccc3)cc21 (stereo not drawn)	MEKK2wt PB1 HTS 64[inhibitor], MEKK3 PB1 HTS 80[inhibitor]
O=C(N/N=C/c1cccs1)c1cccc(S(=O)(=O)Nc2ccc(Cl)cc2)c1	none
CCOCCCNc1nc2c(C)cccn2c(=O)c1/C=C1\SC(=S)N(C(C)CC)C1=O (stereo not drawn)	MEKK3 PB1 HTS 28[inhibitor], MEKK2mut PB1 HTS 127 (no result: MEKK2wt PB1 HTS)
COc1ccc(Nc2nnc(SCC3CCCCO3)s2)cc1 (stereo not drawn)	none
COc1cc(CN2CCN(c3cccc(C)c3C)CC2)cc([N+](=O)[O-])c1O	MEKK2wt PB1 HTS 212, MEKK2mut PB1 HTS 242
CCCN1CCC(N2CCN(c3ccc([N+](=O)[O-])cc3)CC2)CC1	none
CC1CCN(C(=S)Nc2ccc3nc4n(c(=O)c3c2)CCCCC4)CC1	none
Cc1cc2cc(CNC(=O)c3ccc(Br)o3)ccc2[nH]1	MEKK2wt PB1 HTS 53[inhibitor]
COC(=O)CCC(=O)OC1(C)C(=O)C2=CN(Cc3ccccc3)C(c3ccc(OC)cc3)=CC2=C(Br)C1=O (stereo not drawn)	MEKK2wt PB1 HTS -6.0
Fc1ccc(Nc2nc(-c3ccncc3)nc3ccccc23)cc1F	none
COC(=O)CCC(=O)OC1(C)C(=O)C2=CN(CC3CC3)C(c3ccc(OC)cc3)=CC2=C(Br)C1=O (stereo not drawn)	MEKK2wt PB1 HTS -10
CC(C)Cc1ccc(CN2CCCC(NC(=O)CCN3CCCO3)C2)cc1 (stereo not drawn)	MEKK2wt PB1 HTS 134
Cn1c2ccccc2c(=O)c2ccc(C#Cc3ccc(N)cc3)cc21	MEKK2wt PB1 HTS 22
CCCc1c(C(=O)N/N=C(\C)c2ccc(O)cc2)nnn1-c1nonc1N	none
